8 sequences from paper PMC7862700, “An all-to-all approach to the identification of sequence-specific readers for epigenetic DNA modifications on cytosine” can be followed below.

Test in all cases: DAPPL (digital affinity profiling via proximity ligation, sequencing); 10 mM Tris-HCl pH 7.5, 50 mM NaCl, 1 mM DTT, 4% glycerol, room temperature, 30 min; GST-TFs on glutathione beads, 16-mer random dsDNA library, 0.1% formaldehyde crosslink after washing; high values mean tight binding
Common to all, as to settings: protein: recombinant; tags: N-terminal GST; dsDNA, one strand shown

For one test, the target named is T1, ERF (Homo sapiens, UniProt P50548 1-548).
T1 sequence: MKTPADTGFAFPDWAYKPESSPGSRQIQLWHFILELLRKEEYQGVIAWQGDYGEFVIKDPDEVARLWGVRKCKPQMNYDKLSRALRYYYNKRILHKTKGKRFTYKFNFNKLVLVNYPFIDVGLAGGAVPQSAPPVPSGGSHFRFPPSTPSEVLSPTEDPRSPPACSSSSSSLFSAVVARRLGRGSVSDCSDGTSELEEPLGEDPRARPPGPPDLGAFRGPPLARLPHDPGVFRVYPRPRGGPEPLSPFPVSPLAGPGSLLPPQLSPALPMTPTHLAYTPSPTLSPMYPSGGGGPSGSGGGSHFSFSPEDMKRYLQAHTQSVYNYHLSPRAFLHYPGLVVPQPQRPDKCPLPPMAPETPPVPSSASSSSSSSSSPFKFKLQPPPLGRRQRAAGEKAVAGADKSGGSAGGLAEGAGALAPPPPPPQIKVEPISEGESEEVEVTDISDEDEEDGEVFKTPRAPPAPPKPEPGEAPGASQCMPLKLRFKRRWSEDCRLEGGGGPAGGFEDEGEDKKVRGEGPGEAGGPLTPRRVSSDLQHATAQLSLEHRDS
The method, boiled down: (§1)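 Pools were built from human transcription factors expressed in yeast as GST fusions, captured on glutathione beads and DNA-barcoded, along with a tag-only sample. Incubation with 200 nmole of a 16-mer random double-stranded DNA library lasted 30 min at room temperature in Tris/NaCl/DTT/glycerol buffer, and was followed by washing, 0.1% formaldehyde crosslinking, proximity ligation, PCR amplification and Illumina NextSeq500 sequencing. Binding signal is the quotient of each hexamer's read frequency for a factor and its frequency for the tag-only sample.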

A further test concerns the target T2, ETV3L (Homo sapiens, UniProt Q6ZN32 1-361).
T2 sequence: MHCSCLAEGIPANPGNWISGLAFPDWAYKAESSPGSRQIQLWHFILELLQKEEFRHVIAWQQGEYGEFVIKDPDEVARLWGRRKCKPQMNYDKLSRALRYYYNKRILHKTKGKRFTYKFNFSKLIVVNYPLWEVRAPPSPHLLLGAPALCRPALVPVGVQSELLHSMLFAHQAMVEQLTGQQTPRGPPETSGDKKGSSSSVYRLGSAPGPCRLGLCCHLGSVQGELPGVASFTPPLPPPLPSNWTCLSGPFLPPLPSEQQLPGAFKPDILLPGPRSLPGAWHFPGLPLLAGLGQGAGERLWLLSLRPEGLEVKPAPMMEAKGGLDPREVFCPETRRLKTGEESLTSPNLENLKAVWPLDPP
A digest of the protocol: as §1

In another test the target is T3, ETS2 (Homo sapiens, UniProt P15036 1-469).
T3 sequence: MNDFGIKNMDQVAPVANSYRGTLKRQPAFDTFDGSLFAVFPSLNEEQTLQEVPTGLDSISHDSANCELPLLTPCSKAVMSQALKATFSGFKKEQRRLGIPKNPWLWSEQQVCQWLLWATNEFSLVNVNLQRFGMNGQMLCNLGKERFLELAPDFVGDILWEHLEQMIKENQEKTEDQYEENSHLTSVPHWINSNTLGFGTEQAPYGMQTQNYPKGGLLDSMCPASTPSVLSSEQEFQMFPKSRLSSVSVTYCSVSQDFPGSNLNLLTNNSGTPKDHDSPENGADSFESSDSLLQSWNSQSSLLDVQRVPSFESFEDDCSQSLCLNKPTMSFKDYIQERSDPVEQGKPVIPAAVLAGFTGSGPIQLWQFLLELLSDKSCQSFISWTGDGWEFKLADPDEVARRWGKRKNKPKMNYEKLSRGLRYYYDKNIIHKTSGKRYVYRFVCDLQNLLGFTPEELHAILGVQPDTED
The method, boiled down:
as §1

The next test deals with T4, SPDEF (Homo sapiens, UniProt O95238 1-335).
T4 sequence: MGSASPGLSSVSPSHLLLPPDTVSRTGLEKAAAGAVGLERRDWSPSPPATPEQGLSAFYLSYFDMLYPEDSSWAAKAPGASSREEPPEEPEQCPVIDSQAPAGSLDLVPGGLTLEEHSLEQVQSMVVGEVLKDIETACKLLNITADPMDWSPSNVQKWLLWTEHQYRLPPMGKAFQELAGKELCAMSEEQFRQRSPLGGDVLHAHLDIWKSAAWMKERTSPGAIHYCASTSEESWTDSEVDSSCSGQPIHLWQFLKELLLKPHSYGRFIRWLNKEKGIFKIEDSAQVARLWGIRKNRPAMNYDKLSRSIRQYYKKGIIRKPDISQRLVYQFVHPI
A digest of the protocol: as §1

The next test has as its target T5, ETV7 (Homo sapiens, UniProt Q9Y603 1-341).
T5 sequence: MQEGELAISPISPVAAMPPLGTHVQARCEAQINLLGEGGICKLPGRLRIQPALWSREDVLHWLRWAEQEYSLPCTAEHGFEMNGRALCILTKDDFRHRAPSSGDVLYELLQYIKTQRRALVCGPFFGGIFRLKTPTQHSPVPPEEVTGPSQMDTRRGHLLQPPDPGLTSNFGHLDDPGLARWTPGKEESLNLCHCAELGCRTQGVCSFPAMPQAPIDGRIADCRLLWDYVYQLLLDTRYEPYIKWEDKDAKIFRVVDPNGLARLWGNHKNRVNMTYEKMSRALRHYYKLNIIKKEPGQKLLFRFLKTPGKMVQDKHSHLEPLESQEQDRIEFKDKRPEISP
The method, boiled down:
as §1

A further test has as its target T6, ELF5 (Homo sapiens, UniProt Q9UKW6-2 1-255).
T6 sequence: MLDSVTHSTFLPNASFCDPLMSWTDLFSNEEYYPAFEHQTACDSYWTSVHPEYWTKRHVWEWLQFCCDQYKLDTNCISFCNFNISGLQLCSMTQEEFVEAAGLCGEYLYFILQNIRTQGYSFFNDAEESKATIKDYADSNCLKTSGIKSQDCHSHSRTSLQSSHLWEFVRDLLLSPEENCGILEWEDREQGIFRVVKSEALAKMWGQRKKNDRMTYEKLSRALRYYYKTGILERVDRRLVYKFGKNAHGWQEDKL
The method, boiled down:
as §1

The target in another test is T7, ETV3 (Homo sapiens, UniProt P41162-2 1-143).
T7 sequence: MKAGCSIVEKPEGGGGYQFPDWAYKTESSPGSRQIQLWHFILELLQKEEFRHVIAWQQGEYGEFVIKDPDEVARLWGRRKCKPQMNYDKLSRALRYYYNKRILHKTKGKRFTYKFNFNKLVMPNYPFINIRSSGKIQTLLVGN
A digest of the protocol:
as §1

For a further test, the target named is ETV6 (Homo sapiens, UniProt P41212 1-452). The method, boiled down:
as §1

ETV6, sequence (P41212 whole entry): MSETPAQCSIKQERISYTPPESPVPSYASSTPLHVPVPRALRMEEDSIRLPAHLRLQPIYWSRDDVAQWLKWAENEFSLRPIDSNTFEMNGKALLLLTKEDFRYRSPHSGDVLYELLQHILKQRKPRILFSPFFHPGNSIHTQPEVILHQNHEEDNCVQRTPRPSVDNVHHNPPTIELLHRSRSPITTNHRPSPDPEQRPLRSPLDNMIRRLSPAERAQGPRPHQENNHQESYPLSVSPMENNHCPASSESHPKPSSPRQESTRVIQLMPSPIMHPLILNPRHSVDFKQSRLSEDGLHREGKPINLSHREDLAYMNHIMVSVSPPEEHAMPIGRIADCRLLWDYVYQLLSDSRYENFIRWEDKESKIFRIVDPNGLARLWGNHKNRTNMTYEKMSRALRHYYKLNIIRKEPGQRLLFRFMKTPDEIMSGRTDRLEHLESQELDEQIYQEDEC

Consider TGGTTT, for which the binding signal with ERF was 1.53 fold enrichment (6-mer frequency, TF over GST control); with ETV3L it was 1.51 fold enrichment (6-mer frequency, TF over GST control); with ETS2 it was 1.54 fold enrichment (6-mer frequency, TF over GST control); with SPDEF it was 1.49 fold enrichment (6-mer frequency, TF over GST control); with ETV7, 1.44 fold enrichment (6-mer frequency, TF over GST control); with ELF5, 1.54 fold enrichment (6-mer frequency, TF over GST control). Further, the binding signal with ETV3 is 1.52 fold enrichment (6-mer frequency, TF over GST control); with ETV6, 1.67 fold enrichment (6-mer frequency, TF over GST control).

Take CGATGG: the binding signal in the test with ERF is 1.18 fold enrichment (6-mer frequency, TF over GST control); with ETV3L it was 1.34 fold enrichment (6-mer frequency, TF over GST control); in the test with ETS2 it was 1.33 fold enrichment (6-mer frequency, TF over GST control); with SPDEF it was 1.29 fold enrichment (6-mer frequency, TF over GST control); in the test with ETV7, 1.39 fold enrichment (6-mer frequency, TF over GST control); with ELF5, 1.18 fold enrichment (6-mer frequency, TF over GST control). The binding signal with ETV3 was 1.24 fold enrichment (6-mer frequency, TF over GST control); in the test with ETV6, 1.33 fold enrichment (6-mer frequency, TF over GST control).

Take TTGGTT: the binding signal in the test with ERF was 1.43 fold enrichment (6-mer frequency, TF over GST control); in the test with ETV3L it was 1.45 fold enrichment (6-mer frequency, TF over GST control); in the test with ETS2 it was 1.48 fold enrichment (6-mer frequency, TF over GST control); in the test with SPDEF, 1.45 fold enrichment (6-mer frequency, TF over GST control); in the test with ETV7, 1.52 fold enrichment (6-mer frequency, TF over GST control); with ELF5, 1.37 fold enrichment (6-mer frequency, TF over GST control). In addition, the binding signal is 1.36 fold enrichment (6-mer frequency, TF over GST control) with ETV3 and 1.44 fold enrichment (6-mer frequency, TF over GST control) in the test with ETV6.

Regarding TATGAA, the binding signal with ERF was 1.21 fold enrichment (6-mer frequency, TF over GST control); with ETV3L it was 1.21 fold enrichment (6-mer frequency, TF over GST control); with ETS2, 1.27 fold enrichment (6-mer frequency, TF over GST control); with SPDEF, 1.16 fold enrichment (6-mer frequency, TF over GST control); with ETV7 it was 1.2 fold enrichment (6-mer frequency, TF over GST control); in the test with ELF5, 1.07 fold enrichment (6-mer frequency, TF over GST control). Also, the binding signal in the test with ETV3 is 1.17 fold enrichment (6-mer frequency, TF over GST control); with ETV6, 1.13 fold enrichment (6-mer frequency, TF over GST control).

Turning to CTTTTC, the binding signal in the test with ERF is 1.33 fold enrichment (6-mer frequency, TF over GST control); with ETV3L it was 1.48 fold enrichment (6-mer frequency, TF over GST control); in the test with ETS2, 1.33 fold enrichment (6-mer frequency, TF over GST control); with SPDEF, 1.49 fold enrichment (6-mer frequency, TF over GST control); in the test with ETV7 it was 1.49 fold enrichment (6-mer frequency, TF over GST control); in the test with ELF5 it was 1.58 fold enrichment (6-mer frequency, TF over GST control). Moreover, the binding signal with ETV3 is 1.69 fold enrichment (6-mer frequency, TF over GST control); with ETV6, 1.57 fold enrichment (6-mer frequency, TF over GST control).

Take TTCGTA: the binding signal with ERF was 1.39 fold enrichment (6-mer frequency, TF over GST control); with ETV3L it was 1.35 fold enrichment (6-mer frequency, TF over GST control); with ETS2, 1.36 fold enrichment (6-mer frequency, TF over GST control); in the test with SPDEF it was 1.21 fold enrichment (6-mer frequency, TF over GST control); with ETV7, 1.4 fold enrichment (6-mer frequency, TF over GST control); with ELF5, 1.3 fold enrichment (6-mer frequency, TF over GST control). The binding signal with ETV3 is 1.44 fold enrichment (6-mer frequency, TF over GST control); in the test with ETV6, 1.3 fold enrichment (6-mer frequency, TF over GST control).

As for CTACTA, the binding signal was 1.35 fold enrichment (6-mer frequency, TF over GST control) with ERF; 1.29 fold enrichment (6-mer frequency, TF over GST control) in the test with ETV3L; 1.26 fold enrichment (6-mer frequency, TF over GST control) with ETS2; 1.28 fold enrichment (6-mer frequency, TF over GST control) with SPDEF; 1.44 fold enrichment (6-mer frequency, TF over GST control) with ETV7; 1.24 fold enrichment (6-mer frequency, TF over GST control) with ELF5. Moreover, the binding signal was 1.23 fold enrichment (6-mer frequency, TF over GST control) with ETV3 and 1.46 fold enrichment (6-mer frequency, TF over GST control) with ETV6.

For TAAACT, the binding signal with ERF is 1.35 fold enrichment (6-mer frequency, TF over GST control); with ETV3L, 1.17 fold enrichment (6-mer frequency, TF over GST control); with ETS2, 1.18 fold enrichment (6-mer frequency, TF over GST control); with SPDEF, 1.01 fold enrichment (6-mer frequency, TF over GST control); with ETV7 it was 1.04 fold enrichment (6-mer frequency, TF over GST control); with ELF5, 1.16 fold enrichment (6-mer frequency, TF over GST control). In addition, the binding signal with ETV3 was 1.15 fold enrichment (6-mer frequency, TF over GST control); with ETV6, 1.13 fold enrichment (6-mer frequency, TF over GST control).
